Assay results from PubChem BioAssay (EPA / NIEHS).
Inconclusive results are not listed. Activity calls are given as the source filed them. The calls were made as follows, unless noted: active = hit-call score of the fitted dose curve at least 0.9, where 1 is the maximum; inactive = score below 0.9.

Columns and labels:
[1] = read-out: Monokine induced gamma interferon (MIG), CXCL9 (gene 4283); test: BSK_3C_MIG: BioMAP Diversity Plus: 3C Assay for Monokine induced gamma interferon (MIG) Biomarker Activity (AID 2283021); conditions: primary human endothelial cells (HUVEC); actives raise or lower the signal
Outline: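 ELISA measurement of MIG in human umbilical vein endothelial cells 24 h after treatment. Cytotoxicity tracked by SRB staining in parallel cultures; gain or loss of signal fitted relative to DMSO.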

[2] = target: human Vitamin D Receptor (VDR), VDR (gene 7421) (UniProt P11473); test: ATG_VDR_TRANS: Attagene TRANS-FACTORIAL HepG2 Assay for human Vitamin D Receptor (VDR) (AID 2283022; active = hit-call score of the fitted dose curve at least 0.9, where 1 is the maximum)
human Vitamin D Receptor (VDR), VDR (gene 7421), sequence (P11473 whole entry, looked up): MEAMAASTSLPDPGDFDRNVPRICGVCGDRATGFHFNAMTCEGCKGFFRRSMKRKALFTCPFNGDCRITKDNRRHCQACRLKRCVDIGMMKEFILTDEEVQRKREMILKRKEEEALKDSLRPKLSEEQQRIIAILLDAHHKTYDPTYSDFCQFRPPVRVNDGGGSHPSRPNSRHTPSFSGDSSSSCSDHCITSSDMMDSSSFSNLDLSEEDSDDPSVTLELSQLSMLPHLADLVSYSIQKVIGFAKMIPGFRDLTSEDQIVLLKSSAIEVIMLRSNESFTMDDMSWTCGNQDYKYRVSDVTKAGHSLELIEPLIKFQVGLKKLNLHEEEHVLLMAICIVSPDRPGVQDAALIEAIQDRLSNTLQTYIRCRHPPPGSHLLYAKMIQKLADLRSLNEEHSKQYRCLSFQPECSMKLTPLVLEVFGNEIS
Outline: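 Multiplexed TRANS reporter in HepG2; 24 h treatment; reporter mRNA by RT-PCR plus capillary electrophoresis; upregulation scored relative to DMSO.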

[3] = BSK_3C_SRB: Viability Assessment in the BioMAP Diversity Plus: 3C Assay (AID 2283023); conditions: primary human endothelial cells (HUVEC);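 also: fitted both ways against DMSO so a hit may be signal rise or drop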
Outline: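 Overt cytotoxicity is gauged in parallel confluent HUVEC cultures by SRB total-protein staining at the time of biomarker measurement, 24 h after dosing. Gain or loss of signal is fitted versus DMSO.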

[4] = read-out: Matrix Metallopeptidase 1 (MMP1), MMP1 (gene 4312); test: BSK_BE3C_MMP1: BioMAP Diversity Plus: BE3C Assay for Matrix Metallopeptidase 1 (MMP1) Biomarker Activity (AID 2283024); conditions: primary human bronchial epithelial cells; actives raise or lower the signal
Outline: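 ELISA measurement of MMP-1 after 24 h compound exposure of primary human bronchial epithelial cells. Changes in either direction fitted relative to DMSO; parallel SRB staining checked overt cytotoxicity.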

[5] = BSK_3C_Vis: BioMAP Diversity Plus: 3C Assay for Morphology Visualization (AID 2283025); conditions: primary human endothelial cells (HUVEC);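 also: fitted both ways so gain or loss versus DMSO counts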
Outline: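 Light-microscopy visualization of HUVEC cultures at 24 h post-treatment, with DMSO as baseline for bidirectional fitting.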

[6] = read-out: Pselectin, SELP (gene 6403); test: BSK_4H_Pselectin: BioMAP Diversity Plus: 4H Assay for Pselectin Biomarker Activity (AID 2283026); conditions: primary human endothelial cells (HUVEC); actives raise or lower the signal
Outline: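 ELISA of surface P-selectin on HUVEC, 24 h after dosing, with parallel SRB staining (0.1% after 10% TCA fixation, 560 nm) for overt cytotoxicity. Activity fitted in both directions relative to DMSO.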

[7] = BSK_4H_SRB: Viability Assessment in the BioMAP Diversity Plus: 4H Assay (AID 2283027); conditions: primary human endothelial cells (HUVEC);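 also: cells exposed to compound for 24 h before staining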
Outline: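 HUVEC, 24 h post-dose; 10% TCA fix, 0.1% SRB stain, A560 nm. Total protein = overt cytotoxicity, parallel to biomarker read. Bidirectional fit vs DMSO baseline.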

[8] = BSK_BE3C_SRB: Viability Assessment in the BioMAP Diversity Plus: BE3C Assay (AID 2283028); conditions: primary human bronchial epithelial cells
Outline: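 SRB total-protein staining (0.1%, after TCA fixation) of chemically dosed human bronchial epithelial primary cells at 24 h; DMSO serves as the negative control for bidirectional curve fitting.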

[9] = read-out: Urokinase-type plasminogen activator receptor (uPAR), PLAUR (gene 5329); test: BSK_4H_uPAR: BioMAP Diversity Plus: 4H Assay for Urokinase-type plasminogen activator receptor (uPAR) Biomarker Activity (AID 2283030); conditions: primary human endothelial cells (HUVEC); actives raise or lower the signal
Outline: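 Endpoint derived via bidirectional curve fitting against DMSO baseline; readout was ELISA detection of uPAR on umbilical vein endothelial cells at 24 h post-treatment, with SRB-stained parallel cultures assessing cytotoxicity.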

[10] = read-out: Vascular endothelial growth factor receptor 2 (Homo sapiens) (UniProt P35968); test: BSK_4H_VEGFRII: BioMAP Diversity Plus: 4H Assay for Vascular endothelial growth factor receptor 2 (VEGFR2) Biomarker Activity (AID 2283031); conditions: primary human endothelial cells (HUVEC); actives raise or lower the signal
Outline: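 In this multiplexed HUVEC system, biomarker ELISA was performed after 24 h chemical exposure. Parallel SRB staining (TCA fixation, 560 nm) tracked cytotoxicity; DMSO served as baseline.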

[11] = read-out: Human Leukocyte Antigen - DR isotype (HLADR), HLA-DRA (gene 3122); test: BSK_BE3C_HLADR: BioMAP Diversity Plus: BE3C Assay for Human Leukocyte Antigen - DR isotype (HLADR) Biomarker Activity (AID 2283032); conditions: primary human bronchial epithelial cells; actives raise or lower the signal
Outline: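 Cell-surface HLA-DR ELISA readout at 24 h after dosing in the BE3C primary human lung bronchial epithelial system; gain or loss of signal against DMSO, with parallel sulforhodamine B staining of total protein for overt cytotoxicity.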

[12] = read-out: Vascular cell adhesion molecule 1 (VCAM1), VCAM1 (gene 7412); test: BSK_4H_VCAM1: BioMAP Diversity Plus: 4H Assay for Vascular cell adhesion molecule 1 (VCAM1) Biomarker Activity (AID 2283033); conditions: primary human endothelial cells (HUVEC); actives raise or lower the signal;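 also: cell-surface VCAM-1 protein measured by ELISA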
Outline: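 VCAM-1 ELISA read 24 h after chemical dosing of HUVEC in the BioMAP 4H system, with gain or loss of signal fitted relative to DMSO. Parallel SRB staining (560 nm) checked overt cytotoxicity.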

[13] = read-out: Interferon-gamma inducible Protein 10 (IP10), CXCL10 (gene 3627); test: BSK_BE3C_IP10: BioMAP Diversity Plus: BE3C Assay for Interferon-gamma inducible Protein 10 (IP10) Biomarker Activity (AID 2283034); conditions: primary human bronchial epithelial cells; actives raise or lower the signal
Outline: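 IP-10 quantified by ELISA in human primary bronchial epithelial cell cultures at 24 hours post-dosing. Gain or loss of signal fitted relative to DMSO; parallel SRB staining assessed overt cytotoxicity.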

[14] = read-out: Monokine induced gamma interferon (MIG), CXCL9 (gene 4283); test: BSK_BE3C_MIG: BioMAP Diversity Plus: BE3C Assay for Monokine induced gamma interferon (MIG) Biomarker Activity (AID 2283035); conditions: primary human bronchial epithelial cells; actives raise or lower the signal;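 also: MIG protein measured by ELISA in BE3C cultures after 24 h of dosing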
Outline: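 Dose cells (human primary bronchial epithelial), incubate 24 h, quantify MIG by ELISA, then fit concentration–response in both directions relative to DMSO control.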

[15] = read-out: Transforming growth factor beta 1 (TGFb1), TGFB1 (gene 7040); test: BSK_BE3C_TGFb1: BioMAP Diversity Plus: BE3C Assay for Transforming growth factor beta 1 (TGFb1) Biomarker Activity (AID 2283036;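 also: TGF-b1 protein level measured by ELISA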); conditions: primary human bronchial epithelial cells; actives raise or lower the signal
Outline: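 ELISA readout of TGF-b1 from human lung bronchial epithelial primary cells, taken 24 h post-treatment. Gain or loss of signal fitted relative to DMSO baseline, with parallel SRB staining for overt cytotoxicity.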

[16] = read-out: Plasminogen activator inhibitor-1 (PAI1), SERPINE1 (gene 5054); test: BSK_BE3C_PAI1: BioMAP Diversity Plus: BE3C Assay for Plasminogen activator inhibitor-1 (PAI1) Biomarker Activity (AID 2283037); conditions: primary human bronchial epithelial cells; actives raise or lower the signal
Outline: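 PAI-1 was measured by ELISA in human primary bronchial epithelial cultures 24 h after chemical dosing, with cytotoxicity checked by SRB total-protein staining in parallel cultures. Activity was fitted in both directions relative to DMSO.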

[17] = read-out: urokinase plasminogen activator (uPA), PLAU (gene 5328); test: BSK_BE3C_uPA: BioMAP Diversity Plus: BE3C Assay for urokinase plasminogen activator (uPA) Biomarker Activity (AID 2283038); conditions: primary human bronchial epithelial cells; actives raise or lower the signal;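 also: uPA protein level quantified by ELISA in cell cultures; uPA read one day after compound addition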
Outline: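 Using confluent primary human lung bronchial epithelial cultures, we dosed chemicals, waited 24 h, then ran a uPA ELISA, fitting bidirectionally against DMSO.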

[18] = read-out: Urokinase-type plasminogen activator receptor (uPAR), PLAUR (gene 5329); test: BSK_BE3C_uPAR: BioMAP Diversity Plus: BE3C Assay for Urokinase-type plasminogen activator receptor (uPAR) Biomarker Activity (AID 2283039); conditions: primary human bronchial epithelial cells; actives raise or lower the signal;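 also: cells exposed to compound for one day before measurement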
Outline: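 uPAR levels were measured by ELISA after 24 h compound treatment of primary human bronchial epithelial cells, fitted in both directions relative to DMSO. Parallel SRB staining served as the cytotoxicity read-out.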

[19] = read-out: Interleukin-6 (IL6), IL6 (gene 3569); test: BSK_CASM3C_IL6: BioMAP Diversity Plus: CASM3C Assay for Interleukin-6 (IL6) Biomarker Activity for (AID 2283040); conditions: primary human coronary artery smooth muscle cells; actives raise or lower the signal
[20] = read-out: Thrombomodulin, THBD (gene 7056); test: BSK_3C_Thrombomodulin: BioMAP Diversity Plus: 3C Assay for Thrombomodulin Biomarker Activity (AID 2283029); conditions: primary human endothelial cells (HUVEC); actives raise or lower the signal
Outline: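 ELISA measurement of thrombomodulin on HUVEC surface 24 h after chemical dosing; activity fitted in both directions relative to DMSO vehicle.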

Measured: AC50

CC(=O)Nc1ccccc1O
inactive: [1] | [2] | [3] | [4] | [5] | [6] | [7] | [8] | [9] | [10] | [11] | [12] | [13] | [14] | [15] | [16] | [17] | [18] | [19]

C=CCOC(=O)CCC1CCCCC1
inactive: [1] | [2] | [3] | [6] | [7] | [8] | [9] | [10] | [11] | [12] | [13] | [14] | [16] | [17] | [18] | [19]

CCC(=O)OCc1ccccc1
inactive: [1] | [2] | [3] | [6] | [7] | [8] | [9] | [10] | [11] | [12] | [13] | [14] | [16] | [17] | [18] | [19]

C=C[Si](OCC)(OCC)OCC
inactive: [1] | [2] | [3] | [5] | [6] | [7] | [8] | [9] | [10] | [11] | [12] | [13] | [14] | [15] | [16] | [17] | [18] | [19]

CC(C)Oc1ccccc1O
inactive: [1] | [3] | [4] | [5] | [6] | [7] | [8] | [20] | [9] | [10] | [11] | [12] | [13] | [14] | [15] | [16] | [17] | [18] | [19]

OC[C@H]1O[C@H](O[C@]2(CCl)O[C@H](CCl)[C@@H](O)[C@@H]2O)[C@H](O)[C@@H](O)[C@H]1Cl
inactive: [1] | [2] | [3] | [6] | [7] | [8] | [20] | [9] | [10] | [11] | [12] | [13] | [14] | [16] | [17] | [18] | [19]

CCCCCCCCCCCCCCCCCC(=O)OCC(CC)CCCC (stereo not drawn)
active: [16] 0.25 µM
inactive: [1] | [3] | [4] | [5] | [6] | [7] | [8] | [9] | [10] | [11] | [12] | [13] | [14] | [15] | [17] | [18] | [19]
